# Measurements: ChEMBL document CHEMBL1961873, “Compounds: GSK PKIS; Assays: Nanosyn kinase panel” (2012)
# Tests used:
# [1] = molecular target: Sphingosine kinase 1 (Homo sapiens) (UniProt Q9NYA1); conditions: at 1 µM;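 also: mean SPHK1 inhibition value reported from the GSK PKIS kinase panel screen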
# [2] = molecular target: T1, Sphingosine kinase 2 (Homo sapiens) (UniProt Q9NRA0); conditions: at 0.1 µM
# T1 sequence (whole entry): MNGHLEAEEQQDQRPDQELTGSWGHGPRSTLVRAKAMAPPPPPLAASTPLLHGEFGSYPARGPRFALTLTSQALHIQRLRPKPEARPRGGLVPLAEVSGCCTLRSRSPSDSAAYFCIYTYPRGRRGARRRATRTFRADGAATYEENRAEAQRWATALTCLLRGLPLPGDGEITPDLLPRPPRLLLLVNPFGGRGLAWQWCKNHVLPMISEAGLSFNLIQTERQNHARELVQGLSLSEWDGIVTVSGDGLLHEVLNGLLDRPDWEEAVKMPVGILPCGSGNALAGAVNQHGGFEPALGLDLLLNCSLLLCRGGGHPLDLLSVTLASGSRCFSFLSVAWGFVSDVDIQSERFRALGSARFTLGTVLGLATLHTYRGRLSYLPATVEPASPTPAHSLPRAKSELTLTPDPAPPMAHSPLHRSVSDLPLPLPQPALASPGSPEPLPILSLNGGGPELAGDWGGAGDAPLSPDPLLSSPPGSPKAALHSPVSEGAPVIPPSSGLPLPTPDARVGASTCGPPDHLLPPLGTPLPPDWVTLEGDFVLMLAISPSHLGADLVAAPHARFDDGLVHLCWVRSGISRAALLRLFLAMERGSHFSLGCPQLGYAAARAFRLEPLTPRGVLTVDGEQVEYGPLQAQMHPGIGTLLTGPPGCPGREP
# [3] = molecular target: T1, Sphingosine kinase 2 (Homo sapiens); conditions: at 1 µM
# [4] = molecular target: Casein kinase II subunit alpha (Homo sapiens) (UniProt P68400); conditions: at 0.1 µM
# [5] = molecular target: Casein kinase II subunit alpha (Homo sapiens) (UniProt P68400); conditions: at 1 µM
# [6] = molecular target: T2, Inhibitor of nuclear factor kappa-B kinase subunit alpha (Homo sapiens) (UniProt O15111); conditions: at 0.1 µM
# T2 sequence (whole entry): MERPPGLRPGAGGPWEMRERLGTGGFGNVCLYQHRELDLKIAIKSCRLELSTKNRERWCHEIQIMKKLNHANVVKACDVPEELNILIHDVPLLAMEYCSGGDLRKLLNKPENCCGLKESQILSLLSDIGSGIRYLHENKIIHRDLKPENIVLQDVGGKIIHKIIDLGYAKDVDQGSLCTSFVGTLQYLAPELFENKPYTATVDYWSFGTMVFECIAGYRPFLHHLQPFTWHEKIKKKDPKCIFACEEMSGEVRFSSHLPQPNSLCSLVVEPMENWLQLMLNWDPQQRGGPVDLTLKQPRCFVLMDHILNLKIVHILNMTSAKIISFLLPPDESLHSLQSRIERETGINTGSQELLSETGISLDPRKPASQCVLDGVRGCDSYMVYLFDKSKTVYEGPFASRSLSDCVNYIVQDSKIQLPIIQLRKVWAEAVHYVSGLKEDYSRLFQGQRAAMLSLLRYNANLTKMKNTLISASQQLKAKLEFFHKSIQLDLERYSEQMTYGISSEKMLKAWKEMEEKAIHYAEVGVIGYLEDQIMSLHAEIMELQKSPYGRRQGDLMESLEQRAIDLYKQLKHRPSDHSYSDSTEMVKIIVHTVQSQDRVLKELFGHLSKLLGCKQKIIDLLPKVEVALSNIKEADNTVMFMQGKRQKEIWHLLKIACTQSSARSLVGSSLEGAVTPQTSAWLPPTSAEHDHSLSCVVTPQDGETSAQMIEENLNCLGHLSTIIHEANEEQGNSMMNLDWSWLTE
# [7] = molecular target: T2, Inhibitor of nuclear factor kappa-B kinase subunit alpha (Homo sapiens); conditions: at 1 µM
# [8] = molecular target: T3, Inhibitor of nuclear factor kappa-B kinase subunit beta (Homo sapiens) (UniProt O14920); conditions: at 0.1 µM
# T3 sequence (whole entry): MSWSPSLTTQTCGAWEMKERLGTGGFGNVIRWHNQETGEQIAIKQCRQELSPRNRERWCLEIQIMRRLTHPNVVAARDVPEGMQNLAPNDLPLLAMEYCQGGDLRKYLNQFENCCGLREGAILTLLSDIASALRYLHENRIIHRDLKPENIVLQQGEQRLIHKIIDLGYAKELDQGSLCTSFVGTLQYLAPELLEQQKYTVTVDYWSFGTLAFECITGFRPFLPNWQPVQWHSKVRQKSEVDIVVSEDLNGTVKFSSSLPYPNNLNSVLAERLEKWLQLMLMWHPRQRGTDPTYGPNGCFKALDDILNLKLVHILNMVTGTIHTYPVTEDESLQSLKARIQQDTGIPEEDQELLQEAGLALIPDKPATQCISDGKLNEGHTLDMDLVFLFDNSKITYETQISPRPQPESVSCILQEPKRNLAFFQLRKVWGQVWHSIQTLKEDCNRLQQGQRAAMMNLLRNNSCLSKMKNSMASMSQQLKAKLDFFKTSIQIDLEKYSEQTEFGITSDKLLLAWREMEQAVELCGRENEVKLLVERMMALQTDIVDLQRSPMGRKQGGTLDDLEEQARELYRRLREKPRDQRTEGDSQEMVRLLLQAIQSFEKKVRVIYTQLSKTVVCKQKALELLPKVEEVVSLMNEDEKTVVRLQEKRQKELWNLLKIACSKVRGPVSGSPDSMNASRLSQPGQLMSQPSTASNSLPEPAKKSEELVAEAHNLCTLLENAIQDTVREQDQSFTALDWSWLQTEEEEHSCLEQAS
# [9] = molecular target: T3, Inhibitor of nuclear factor kappa-B kinase subunit beta (Homo sapiens); conditions: at 1 µM
# [10] = molecular target: T4, Inhibitor of nuclear factor kappa-B kinase subunit epsilon (Homo sapiens) (UniProt Q14164); conditions: at 0.1 µM;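 also: mean inhibition of IKKε reported, from the GSK PKIS dataset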
# T4 sequence (whole entry): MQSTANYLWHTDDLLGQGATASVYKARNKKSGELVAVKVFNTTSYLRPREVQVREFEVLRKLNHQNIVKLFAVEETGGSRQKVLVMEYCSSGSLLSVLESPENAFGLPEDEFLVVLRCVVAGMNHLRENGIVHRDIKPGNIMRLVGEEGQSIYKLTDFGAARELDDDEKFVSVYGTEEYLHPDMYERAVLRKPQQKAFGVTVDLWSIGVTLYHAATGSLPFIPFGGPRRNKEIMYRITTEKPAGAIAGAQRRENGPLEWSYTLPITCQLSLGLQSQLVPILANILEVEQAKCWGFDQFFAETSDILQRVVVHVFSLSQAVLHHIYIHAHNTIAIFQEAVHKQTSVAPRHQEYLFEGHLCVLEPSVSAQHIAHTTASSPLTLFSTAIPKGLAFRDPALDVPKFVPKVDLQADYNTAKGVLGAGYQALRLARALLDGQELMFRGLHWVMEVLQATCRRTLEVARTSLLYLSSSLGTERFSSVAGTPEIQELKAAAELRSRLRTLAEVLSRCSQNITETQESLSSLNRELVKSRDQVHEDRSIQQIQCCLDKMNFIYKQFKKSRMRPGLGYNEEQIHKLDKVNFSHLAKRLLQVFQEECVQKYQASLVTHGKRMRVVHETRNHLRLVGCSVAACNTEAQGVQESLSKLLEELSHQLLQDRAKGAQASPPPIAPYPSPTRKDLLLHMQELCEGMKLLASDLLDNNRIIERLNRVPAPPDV
# Sequence of Casein kinase II subunit alpha (Homo sapiens) (P68400 whole entry, looked up): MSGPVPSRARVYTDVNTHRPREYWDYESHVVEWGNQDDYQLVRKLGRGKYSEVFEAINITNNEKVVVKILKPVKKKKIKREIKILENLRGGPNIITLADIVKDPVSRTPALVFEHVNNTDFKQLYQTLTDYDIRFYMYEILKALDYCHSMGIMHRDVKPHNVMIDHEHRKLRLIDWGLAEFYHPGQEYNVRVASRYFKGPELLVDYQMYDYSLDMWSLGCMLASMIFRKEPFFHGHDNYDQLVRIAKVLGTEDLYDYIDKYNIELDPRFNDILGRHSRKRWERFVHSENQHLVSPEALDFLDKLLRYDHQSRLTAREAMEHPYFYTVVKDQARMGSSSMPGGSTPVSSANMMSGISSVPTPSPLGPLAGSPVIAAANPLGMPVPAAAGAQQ
# Sequence of Sphingosine kinase 1 (Homo sapiens) (Q9NYA1 whole entry): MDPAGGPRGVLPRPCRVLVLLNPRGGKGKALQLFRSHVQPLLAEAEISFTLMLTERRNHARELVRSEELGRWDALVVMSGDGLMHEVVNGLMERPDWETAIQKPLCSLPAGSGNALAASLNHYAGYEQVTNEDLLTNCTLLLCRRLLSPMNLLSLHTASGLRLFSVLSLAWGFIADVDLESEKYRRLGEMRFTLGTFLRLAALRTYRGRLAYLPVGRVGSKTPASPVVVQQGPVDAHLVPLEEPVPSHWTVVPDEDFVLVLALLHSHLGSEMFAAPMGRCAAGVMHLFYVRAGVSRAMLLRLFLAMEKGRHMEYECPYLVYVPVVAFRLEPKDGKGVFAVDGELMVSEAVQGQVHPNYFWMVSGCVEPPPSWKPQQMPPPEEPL
compound,measurement,setting,value
Cc1ccc(C(=O)NC2CC2)cc1-c1ccc2[nH]ncc2c1,inhibition,[1],-1.63%
same,inhibition,[2],-1.1%
same,inhibition,[3],0.65%
same,inhibition,[4],-2.79%
same,inhibition,[5],-1.68%
same,inhibition,[6],7.28%
same,inhibition,[7],-2.31%
same,inhibition,[8],-3.22%
same,inhibition,[9],-2.64%
same,inhibition,[10],-3.17%
